Data reported in PubChem BioAssay AID393 (SGCOxCompounds, 2006).
Several values for one entry are separate records, joined by “and”; a condition that tells them apart may be missing. Identical values can stand only once. Activity calls are given as the source filed them. No rule for the calls is given here.

Target: Serine/threonine-protein kinase pim-1 (Homo sapiens) (UniProt P11309)
Test: PIM1 kinase ligand binding by thermal shift, biophysical, human, melting temperature shift (AID 393)
Details: Thermal shift assay, hits give high values; at 10 µM, protein 2 µM, buffer 10 mM PIPES, pH 6.5, NaCl 150 mM unless noted

Serine/threonine-protein kinase pim-1 (Homo sapiens), sequence (P11309 whole entry, looked up): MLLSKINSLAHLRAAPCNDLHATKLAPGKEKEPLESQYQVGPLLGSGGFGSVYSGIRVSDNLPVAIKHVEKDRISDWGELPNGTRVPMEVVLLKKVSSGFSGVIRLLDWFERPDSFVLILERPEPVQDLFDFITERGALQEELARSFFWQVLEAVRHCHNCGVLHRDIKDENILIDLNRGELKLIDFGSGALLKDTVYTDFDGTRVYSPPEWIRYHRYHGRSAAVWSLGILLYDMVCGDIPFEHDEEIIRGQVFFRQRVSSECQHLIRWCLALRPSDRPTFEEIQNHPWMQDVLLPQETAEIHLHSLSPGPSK

SMILES	Tm shift
Nc1ccc(-c2cnn3ccc(Nc4cccc(Cl)c4)nc23)cc1	6.84 Celsius (active)
O=c1[nH]c(O)c2c1c1c3ccccc3nc1n1cncc21	9.3 Celsius [at 10 µM, protein 2 µM, buffer 10 mM Na Citrate, pH 6.5, NaCl 150 mM] (active)
Oc1[nH]c2ccccc2c1C=Nc1ccc2c(c1)OCCO2	4.66 Celsius (active)
CCC(CO)Nc1ccc2ncc(-c3ccc(C(=O)O)cc3)n2n1 (stereo unspecified)	5.19 Celsius (active)
CC1N=C2SC=CN2C(=O)C1CCN1CCC(=C(c2ccccc2)c2ccc(F)cc2)CC1 (stereo unspecified)	8.2 Celsius [at 10 µM, protein 2 µM, buffer 10 mM Na Citrate, pH 6.5, NaCl 150 mM] (active) and 6.4 Celsius [at 10 µM, protein 2 µM, buffer 10 mM Na Citrate, pH 6.5, NaCl 150 mM] (active)
CCC(CO)Nc1ccc2ncc(-c3cccc(OC(F)(F)F)c3)n2n1 (stereo unspecified)	9.04 Celsius (active)
O=S(=O)(c1cccc2c(Cl)cccc12)N1CCCNCC1	3.27 Celsius [at 10 µM, protein 3 µM, buffer 10 mM HEPES] (active)
CC(C)[C@@H](CO)Nc1ccc2ncc(-c3ccc(C#N)cc3)n2n1	4.53 Celsius (active)
c1csc(-c2cnc3ccc(NCC4CC4)nn23)c1	4.75 Celsius [at 5 µM, protein 1 µM, buffer 10 mM HEPES] (active)
O=C1NCc2c1c1c3ccccc3[nH]c1c1[nH]c3ccccc3c21	7.8 Celsius [at 10 µM, protein 2 µM, buffer 10 mM Na Citrate, pH 6.5, NaCl 150 mM] (active)
COc1ccc2oc3c(=O)[nH]cnc3c2c1	3.45 Celsius (active)
CC(=O)c1cccc(-c2cnc3ccc(NCC4CC4)nn23)c1	6.41 Celsius [at 5 µM, protein 1 µM, buffer 10 mM HEPES] (active)
OCC(O)CCO/N=C1/C(c2c(O)[nH]c3ccccc23)=Nc2ccccc21 (stereo unspecified)	4.1 Celsius [at 10 µM, protein 2 µM, buffer 10 mM Na Citrate, pH 6.5, NaCl 150 mM] (active)
O=C1NC(=O)C(c2cn(CCCn3ccnc3)c3ccccc23)=C1Nc1ccccc1	3.1 Celsius [at 10 µM, protein 2 µM, buffer 10 mM Na Citrate, pH 6.5, NaCl 150 mM] (active)
FC(F)(F)Oc1cccc(-c2cnc3ccc(NCC4CC4)nn23)c1	7.73 Celsius (active)
Brc1c(Br)c(Br)c2n[nH]nc2c1Br	4.6 Celsius [at 10 µM, protein 2 µM, buffer 10 mM Na Citrate, pH 6.5, NaCl 150 mM] (active)

SMILES	Tm shift
CC(C)(C)c1nc2c3cc[nH]c(=O)c3c3cc(F)ccc3c2[nH]1	4.9 Celsius [at 10 µM, protein 2 µM, buffer 10 mM Na Citrate, pH 6.5, NaCl 150 mM] (active)
CCN1/C(=C/C(C)=O)Sc2ccc(OC)cc21	6.4 Celsius [at 10 µM, protein 2 µM, buffer 10 mM Na Citrate, pH 6.5, NaCl 150 mM] (active)
O=C1NC(=O)c2c1c1c3ccccc3[nH]c1c1[nH]c3cc(Br)ccc3c21	7.64 Celsius (active)
Clc1cccc(Nc2ccn3ncc(-c4ccsc4)c3n2)c1	3.99 Celsius [at 10 µM, protein 2 µM, buffer 25 mM HEPES, pH 7.5, NaCl 250 mM] (active)
NCCNC(O)(O)c1cccc2c(Cl)cccc12	3.5 Celsius [at 10 µM, protein 2 µM, buffer 10 mM Na Citrate, pH 6.5, NaCl 150 mM] (active)
O=c1[nH]cnc2c1oc1ccc(Cl)cc12	3.41 Celsius (active)
COCCNc1ccc2ncc(-c3cccc(C(C)=O)c3)n2n1	4.92 Celsius (active)
CCOc1c(Br)ccc2c1sc1nc[nH]c(=O)c12	3.5 Celsius (active)
O=C(O)c1cccc(-c2cnc3ccc(NCC4CC4)nn23)c1	3.62 Celsius (active)
CC(O)(O)C1(O)C[C@@H]2O[C@@]1(C)n1c3ccccc3c3c4c(c5c6ccccc6n2c5c31)C(=O)NC4 (stereo partly specified)	4.3 Celsius [at 10 µM, protein 2 µM, buffer 10 mM Na Citrate, pH 6.5, NaCl 150 mM] (active)
CCN(CC)CCNC(=O)c1c(C)[nH]c(/C=C2\C(=O)Nc3ccc(Cl)cc32)c1C	3.2 Celsius [at 10 µM, protein 2 µM, buffer 10 mM Na Citrate, pH 6.5, NaCl 150 mM] (active)
c1ccc(-c2cnc3ccc(NCc4ccco4)nn23)cc1	3.07 Celsius [at 5 µM, protein 1 µM, buffer 10 mM HEPES] (active)
CN(C)CC1CCn2c(c(C3=C(c4cn(C)c5ccccc45)C(=O)NC3=O)c3ccccc32)C1 (stereo unspecified)	4.9 Celsius [at 10 µM, protein 2 µM, buffer 10 mM Na Citrate, pH 6.5, NaCl 150 mM] (active)
COc1cc(O)c2c(c1)oc(=O)c1c3cc(O)c(O)cc3oc21	3.8 Celsius [at 10 µM, protein 2 µM, buffer 10 mM Na Citrate, pH 6.5, NaCl 150 mM] (active)
Clc1ccc(-c2cnc3ccc(NC4CCOCC4)nn23)cc1	7.28 Celsius (active)
